Screening data as filed in PubChem BioAssay.
Only a selection was taken, and hits are over-represented in it overall.
KDM5B inhibitor – inhibitors of human KDM5B histone demethylase; Q9UGL1; KDM5B demethylase, FDH-coupled NADH fluorescence (FDH is formaldehyde dehydrogenase); Potency, µM (top dose mostly 57.7 µM), hits mostly inhibitors; 2.6% of 220,000 active; AID 1347165; active = well fitted inhibition curve with a large enough effect; note: nearly all actives have a fitted effect of over 70% in size
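Measured: NADH fluorescence change, 30 min, RT. System: KDM5BΔAP 200 nM final, H3K4me3 peptide, α-KG, Fe(II), ascorbate, NAD⁺ plus FDH, pH 7.5 HEPES. Compounds: titrated, 10 min pre-incubation with enzyme.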
Hits are given with their value; - = inactive.

SMILES	KDM5B inhibitor
Cn1ccc(NC(=O)[C@@H]2C[C@@H](c3ccc(F)cc3)N(Cc3ccccc3)C2)n1	-
O=C(O)c1ccc(CN2Cc3[nH]cnc3C[C@H]2c2nc(-c3cccc([N+](=O)[O-])c3)no2)cc1	-
Cc1cccc(NC(=O)c2nc3ccccc3nc2Cl)c1C	-
CC(=O)N1CC2(CCN(CC3CCCCC3)CC2)Cc2ccccc21	-
CCn1c(CC(=O)Nc2ccc(C)cc2)nnc1SCC(=O)Nc1ccc(F)cc1	-
Cc1ccc(/C=C/c2onc(C)c2S(=O)(=O)N2CCC(C(=O)Nc3ccc(OC(F)(F)F)cc3)CC2)cc1	-
Cc1ccc(-n2nc(C)c([C@@H]3C=C[C@@H](NCc4ccc(N(C)C)cc4)C3)c2C)cc1Cl	40µM
Cc1ccc(C#N)c(N2CC[C@@]3(O)CCN(S(=O)(=O)N(C)C)C[C@H]3C2)n1	28µM
Cc1ccc(C)c(S(=O)(=O)N2CCN(C(=O)CSc3nnnn3C3CC3)CC2)c1	-
Cc1ccc(NC(=O)Cn2c(=O)cc(C(=O)N3CCCC3)c3ccccc32)cc1F	-
COCc1ccc2c(c1)c(OC(C)(C)C(=O)Nc1cc(C)nn1C)nn2Cc1cccnc1	-
Cc1cc(C(=O)N2CCCC(C(=O)Nc3cccc(-c4cc5ccccc5[nH]4)c3)C2)nn1C (centres undefined)	32µM
Brc1ccc(-c2ccnc3nc(-c4ccco4)nn23)s1	28µM
O=C(c1ccco1)N1CCN(C(=O)c2cc(=O)c3cc(Cl)ccc3o2)CC1	-
C=CCC(O)(CC=C)CNC1CCN(c2cccc(NC(=O)CC3CCCC3)c2)CC1	-
CCCc1cc(-c2nc3c([nH]2)CC(c2ccccc2OC)CNC3=O)on1 (centres undefined)	-
Cc1ccc(CN2C(=O)N(c3ccccc3)C(=O)C2CC(=O)Nc2ccccc2)cc1 (centres undefined)	-
Oc1ccc(-c2nc(C3CC3)nc3c2CN(Cc2ccc(OC(F)(F)F)cc2)CC3)cc1	-
COC(=O)[C@]12C[C@H](CC(=O)NCCc3ccccc3OC)C(=O)N(Cc3ccco3)C1=C[C@H](COCc1ccccc1)O[C@@H]2C	-
O=S(=O)(c1ccc(N2CCOCC2)nc1)N(Cc1ccccn1)Cc1ccccn1	-
Cc1cn2nc(C(=O)NC3CCCCCC3)cc2c(N2CCCC2)n1	6.3µM
O=C(NC1CC(c2cc(N3CCC(O)C3)ncn2)C1)c1ccoc1 (centres undefined)	-
Cc1cc(Nc2ccc(F)c(F)c2)n2nc(-c3ccco3)nc2n1	-
O=C(CC1CCN(C(=O)Nc2cccc(F)c2)C1)NC1CC1 (centres undefined)	-
O=C(O)CNC(=O)Cn1ccc2cc(OCc3ccccc3)ccc21	-
SMILES	KDM5B inhibitor
C=C(Cl)CN1CCN(CCc2ccccc2)CC1	-
Cc1cc2oc(=O)cc(CSc3nncn3C(C)C)c2cc1C	-
Cc1nn2c(c1-c1ccccc1Oc1ccccc1)N(C(=O)c1cccc(C#N)c1)CCC2	-
O=C(CN1CCN(c2ccccc2)CC1)c1c[nH]c2ccccc12	-
O[C@H]1[C@H](NCc2ccncc2)[C@H]2CO[C@H](O2)[C@@H]1N1CCN(c2ccccc2)CC1	22µM
COc1cccc(-c2cc(C(=O)NCCOc3ccccc3)[nH]n2)c1	-
CC(C)n1cc(-c2nc3cc(S(=O)(=O)N4CCCC4)ccc3n2C)cn1	-
COc1ccc(C2Cn3nnc(-c4nc(C5CC5)no4)c3CO2)cc1 (centres undefined)	-
COC(=O)c1cccc(NC(=S)N[C@H]2CO[C@H]3[C@@H]2OC[C@H]3OC(=O)Nc2cccc3ccccc23)c1	-
Cc1cnc(C(=O)OCC(=O)c2ccc(F)cc2)cn1	-
CC(=O)N1CCCN(C(=O)C(c2cccc(F)c2)N(C)C)CC1 (centres undefined)	-
COc1cc2oc(=O)c(CC(=O)NCc3ccc(C)cc3)c(C)c2cc1Cl	-
CC(C)CNc1ccc2c(n1)C(C)(C(=O)NC1COC1)CN(Cc1ccccc1)C2 (centres undefined)	32µM
N#Cc1ccc(CN2CCC3(CC(=O)Nc4ccccc4N3)C2)cc1 (centres undefined)	-
COCCNC(=O)c1cc(C2CC2)nc2onc(C3CCCN3)c12 (centres undefined)	56µM
CCCS(=O)(=O)N1CC(C(=O)NCCc2ccncc2)C2(CCOCC2)C1 (centres undefined)	-
CN(C)C[C@@H]1CN(c2ncccn2)C[C@H]1NC(=O)c1ccccc1F	28µM
Cc1cc(NCc2nc(-c3ccsc3)no2)ccc1-n1cnnn1	-
Cc1ccc(C(=O)NC2CCc3nnc(C4CC4)n3CC2)c(=O)[nH]1 (centres undefined)	32µM
CCOc1ccc(C(=O)NC2CCN(c3ccc(C)c(C)c3)C2=O)cc1 (centres undefined)	-
CC1(C(=O)Nc2ccc(C(N)=O)cc2)CCCc2cnc(Nc3ccccc3)nc21 (centres undefined)	-
Cc1cc(C)cc(C(=O)NCCn2nc(-c3ccc(F)cc3)ccc2=O)c1	-
CC(NCc1cccnc1)C12CC3CC(CC(C3)C1)C2 (centres undefined)	-
CN(C)C[C@@H]1CN(c2ncccn2)C[C@H]1NC(=O)c1ccccc1Cl	22µM
Cc1ncc(-c2ccc(C)c(S(=O)(=O)N3CCN(c4ccc(F)cc4)CC3)c2)o1	-
SMILES	KDM5B inhibitor
COCCn1ccc2c(C3=CCOCC3)nc(-c3cccc(N[S+](C)(=O)[O-])c3)cc21	-
CN(C)C(CNC(=O)c1cccs1)C1CC1 (centres undefined)	-
COc1ccc(OCc2nc(C)c(CCO)c(=O)n2CC(=O)Nc2ccc(C)c(C)c2)cc1	-
N#Cc1cccc(CN2Cc3[nH]cnc3C[C@H]2c2nc(-c3cnccn3)no2)c1	-
Cn1c(=O)c2c(ncn2CCC(=O)Nc2cc(F)cc(F)c2)n(C)c1=O	-
O=C(O)C[C@@H]1CCN(C(=O)Nc2ccc(C(F)(F)F)cc2)C[C@@H]1CCN1C[C@@H]2C[C@H](C1)c1cccc(=O)n1C2	-
O=C(c1ccncc1)N1CC(c2nc(CCc3ccccc3)no2)C1	-
CCCc1noc(-c2ccn3c(CNC(=O)c4cc5ccccc5[nH]4)nnc3c2)n1	-
Cc1cccc(NC(=O)C(C#N)C(=O)CCc2ccccc2)c1 (centres undefined)	-
COc1ccc(N2CCN(C(=O)c3cnc(N4CCCC4)nc3C)CC2)cc1	-
Cc1nc2c(c(-c3ccc(Cl)cc3)n1)CN(C(=O)c1cccnc1)CC2	-
O=C(c1ccc2c(c1)nc1n2CCCCC1)N1CCN(c2ccccc2F)CC1	-
CN(C)C[C@@H]1CN(c2ncccn2)C[C@H]1NC(=O)c1cccc2[nH]ccc12	-
Cc1ccc(CC(=O)N2CCN(C(=O)C3CCCO3)CC2)cc1 (centres undefined)	-
Cc1ccc(NC(=O)N2CC(c3nnc(C(C)C)o3)C3(CCOCC3)C2)cc1 (centres undefined)	-
Cn1ccnc1C(O)(CC(=O)Nc1ccc(F)cc1)C(F)(F)F (centres undefined)	-
CN1[C@@H](CCC(=O)NCc2cccnc2)CNC(=O)[C@@H]2[C@H]1CCN2Cc1cccc(OC(F)(F)F)c1	-
O=C1CC(c2noc(-c3ccco3)n2)CN1C1CCCCC1 (centres undefined)	-
O=C(N1CCC(Cc2nc(C3CC3)n[nH]2)CC1)C1(c2ccccc2)CC1	18µM
COc1ccc(-c2cc3nc4c(c(=O)n3[nH]2)CCN(C(=O)COc2ccccc2C)C4)cc1	32µM
COc1ccc(Cl)cc1-c1ccc2c(c1)C(=O)N1CCN(C(=O)CO)C[C@@H]1C(=O)N2	35µM
CCCNC(=O)C1COC2(CCCCC2)N1C(=O)c1cccc(Cl)c1 (centres undefined)	-
Cc1nn(C)c(C)c1S(=O)(=O)N1CCC(c2ncc(C)n2C(C)C)C1 (centres undefined)	-
